Experimental data as given in PubChem BioAssay AID425 (Sanford-Burnham Center for Chemical Genomics, 2006).
Where “and” joins values, the source holds several entries; their conditions need not be identical. Equal entries are not always repeated. About 190 (0.17%) of roughly 110,000 compounds were called active. Rule as the data show it: active = inhibition above about 50%; inactive = the rest. Only a selection was taken, and actives are over-represented in it overall. Measured potencies and affinities stand elsewhere. The source holds several records for some structures; these can differ, active in one and inactive in another.

Target: Dual specificity protein phosphatase 6 (Rattus norvegicus) (UniProt Q64346)
Sequence (Q64346 whole entry, looked up): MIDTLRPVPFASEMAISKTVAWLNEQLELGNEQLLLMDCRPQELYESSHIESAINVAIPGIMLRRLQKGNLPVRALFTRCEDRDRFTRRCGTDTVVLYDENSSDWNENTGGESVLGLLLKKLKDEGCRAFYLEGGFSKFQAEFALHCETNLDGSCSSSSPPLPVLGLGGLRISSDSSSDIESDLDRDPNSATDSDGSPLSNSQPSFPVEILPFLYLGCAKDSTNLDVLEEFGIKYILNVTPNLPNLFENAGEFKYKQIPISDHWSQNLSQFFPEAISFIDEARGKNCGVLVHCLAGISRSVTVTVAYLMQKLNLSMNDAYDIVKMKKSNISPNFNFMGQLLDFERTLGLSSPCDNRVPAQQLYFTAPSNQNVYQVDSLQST
Experiment: MKP-3 phosphatase inhibitors, primary screen, biochemical, rat enzyme, in vitro (AID 425);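 also: plate controls were vehicle for no effect and reference inhibitor for full effect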
Details: recombinant MKP-3 phosphatase activity, fluorescence; at 20 µM; stronger effect = higher value

Row | Structure (SMILES) | inhibition
1 | O=C(N/N=C\c1cn(Cc2ccc(Cl)c(Cl)c2)c2ccccc12)c1ccc([N+](=O)[O-])cc1 | -0.1% (inactive)
2 | Cc1ccc(-c2nc(NC(=O)CSc3nnnn3-c3ccccc3)ns2)cc1 | 2.1% (inactive)
3 | COn1c(C)c(C(C)=O)c2c3nonc3ccc21 | -7.8% (inactive)
4 | COc1ccc(/C=N/NC(=O)c2cccc([N+](=O)[O-])c2)cc1Br | -2.3% (inactive)
5 | COc1ccc(C2C(C(=O)OC(C)C)=C(C)N=c3s/c(=C/c4c[nH]c5ccccc45)c(=O)n32)cc1 (stereo not drawn) | 3.4% (inactive)
6 | Cc1ccc(S(=O)(=O)/N=C2\C=C(Sc3ncn[nH]3)C(=O)c3ccccc32)cc1 | 98.1% (active)
7 | COc1cc(/C=N/NC(=O)c2cccc([N+](=O)[O-])c2)cc(I)c1O | -0.4% (inactive)
8 | O=C1NC(=S)N/C1=C/c1ccc2c(c1)OCO2 | 5.3% (inactive)
9 | OCCCc1nc2ccccc2n1Cc1ccc2ccccc2c1 | 3.2% (inactive)
10 | O=C(NN1C(=O)/C(=C/c2cc3c(cc2[N+](=O)[O-])OCO3)SC1=S)c1ccccc1Cl | 8.9% (inactive)
11 | CN1C(=O)/C(=C2\SC(=S)N(CC(=O)O)C2=O)c2ccccc21 | 2% (inactive)
12 | Cc1ccccc1N1C(=O)/C(=C\c2cccs2)SC1=S | 0.2% (inactive)
13 | CCCCOCCCNC(=O)N[C@@H](CC(C)C)C(=O)O | 7.7% (inactive)
14 | Cc1c(Cl)cccc1N=C1NC(=O)/C(=C/c2ccc(OC(C)C)cc2)S1 | 3.5% (inactive)
15 | Cc1cc(Br)cc(C)c1NC(=O)c1ccc2c(c1)OCCO2 | 82.6% (active)
16 | CC1(C)CC(=O)c2nc(NC(=O)CSC(=O)c3ccccc3)sc2C1 | 0.6% (inactive)
17 | COC(=O)c1c(NC(=O)c2c(C)noc2C)sc2c1CCCCCC2 | -8.3% (inactive)
18 | COc1cc2cc(=O)n(Cc3ccccc3)c(C)c2cc1OC | 70.3% (active)
19 | O=C(c1cc2ccccc2oc1=O)N1CCCN(C(=O)c2cc3ccccc3oc2=O)CC1 | 3.4% (inactive)
20 | O=C1c2ccccc2-c2onc3ccc(Cl)c1c23 | 13.1% (inactive)
21 | Cn1cccc1Cc1nnc(SCC(=O)Nc2nc3ccccc3s2)n1CCc1ccccc1 | -4.6% (inactive)
22 | O=[N+]([O-])c1ccc(S(=O)(=O)NCCOc2ccccc2Cl)cc1 | -1.1% (inactive)
23 | O=C1NC(=S)N/C1=C\c1ccc(-c2cc([N+](=O)[O-])ccc2Br)o1 | 50% (active)
24 | CCc1c(C)c2ccc(OCC(C)=O)c(C)c2oc1=O | 5.8% (inactive)
25 | COc1cc(/C=C2\NC(=S)NC2=O)ccc1OC(=O)C12CC3CC(CC(C3)C1)C2 | -2.6% (inactive)

Row | Structure (SMILES) | inhibition
26 | O=C(NCC1CCCO1)c1cc2nc(-c3ccc([N+](=O)[O-])cc3)cc(C(F)(F)F)n2n1 (stereo not drawn) | 95.8% (active)
27 | Cc1nc2ncccn2c1-c1csc(Nc2cccc(O)c2)n1 | 2.7% (inactive)
28 | CN(C)CCCNC(=O)c1ccc(CN(c2ccccc2)S(C)(=O)=O)cc1 | -6.3% (inactive)
29 | Cc1ccc(S(=O)(=O)N2CCN(Cc3ccccc3[N+](=O)[O-])CC2)cc1 | 3.5% (inactive)
30 | CCOC(=O)c1ccc2c(c1)C1C=CCC1C(c1ccc(Cl)cc1Cl)N2 (stereo not drawn) | 3.3% (inactive)
31 | Cc1ccc(-n2[nH]c(=O)c(/C=c3/c(C)c(C#N)c4nc5ccccc5n4c3=O)c2O)cc1C | 66.8% (active)
32 | CCOC(=O)c1c(C)n(C)c2ccc(OC(C)C(=O)OC)cc12 (stereo not drawn) | -3.4% (inactive)
33 | Cc1ccc(N(C)S(=O)(=O)c2ccc(Cl)cc2)cc1 | -0.1% (inactive)
34 | O=C(O)CCCCCN1C(=O)C(=O)/C(=C(/O)c2ccccc2)C1c1ccc(F)cc1 (stereo not drawn) | 0.8% (inactive)
35 | O=C(O)c1cc(-c2ccc(C=C3C(=O)c4ccccc4C3=O)o2)ccc1O | 47.2% (inactive)
36 | COc1ccc(CCNC(=O)C2CCN(S(=O)(=O)N3CCCCC3)CC2)cc1OC | -1.4% (inactive)
37 | O=C(Nc1ccc(NC(=O)c2ccc(-c3ccc(Br)cc3)o2)cc1)c1ccco1 | -1.3% (inactive)
38 | COc1ccc(C(=O)c2no[n+]([O-])c2C(=O)c2ccc(OC)cc2)cc1 | -8.8% (inactive)
39 | CN(C)CCCNC(=O)c1ccc2sc3cc(=O)c(N)cc-3nc2c1 | 84.1% (active)
40 | Cc1c(C)n(O)c2ccc3nonc3c12 | 2.7% (inactive)
41 | COCCOC(=O)C1=C(C)NC(=O)CC1c1cccc(Cl)c1 (stereo not drawn) | 3.6% (inactive)
42 | CCn1c(=O)cc(SCC(=O)Nc2ccc3c(c2)OCCO3)c2ccccc21 | 2.8% (inactive)
43 | Cc1ccc(-c2ccc(C=C3C(=O)NC(=O)NC3=O)o2)c(Br)c1 | 26.6% (inactive)
44 | O=C(O)c1ccccc1-c1ccccc1/C=N/O | -1.8% (inactive)
45 | CN(C)CCCNC(=O)c1ccc(F)cc1 | -0.5% (inactive)
46 | CCCCCC1NC(=O)NC1CCCCCC(=O)O (stereo not drawn) | -4.9% (inactive)
47 | O=C1/C(=C/c2ccccc2[N+](=O)[O-])SC(=S)N1c1cccc(Br)c1 | 4.2% (inactive)
48 | O=C1NC(=O)N(c2ccc(Cl)cc2)C(=O)/C1=C/c1ccc(I)o1 | 23.6% (inactive)
49 | C=CCN1C(=O)NC(=O)/C(=C\c2ccc(OCc3ccc(Cl)cc3)c(OC)c2)C1=O | 5.1% (inactive)
50 | Cc1ccc(-n2c(=O)c3cc4c(=O)n(-c5ccc(C)c(C)c5)c(=O)c4c(C(=O)c4ccccc4)c3c2=O)cc1C | 0.3% (inactive)

Row | Structure (SMILES) | inhibition
51 | CCOc1ncccc1C(=O)OCC(=O)NCCc1ccc(OC)cc1 | 1.6% (inactive)
52 | O=C(Nc1ccc(Nc2ccccc2)cc1)c1cccc(F)c1 | -0.3% (inactive)
53 | O=C(O)c1cccc(-c2ccc(/C=N/Nc3ccc([N+](=O)[O-])cn3)o2)c1 | 51.1% (active)
54 | Brc1ccc(-c2nc(Cc3ccccc3)no2)cc1 | -2.5% (inactive)
55 | CCOc1ccc(N(CC(=O)NCc2ccccc2)S(C)(=O)=O)cc1 | -13.8% (inactive)
56 | Nn1c(SCC(=O)NC2CCCCC2)nnc1-c1ccccc1 | -1.2% (inactive)
57 | Cc1ccc(-c2ccccc2)n1-c1ccccc1C(=O)O | 5% (inactive)
58 | Cc1ccnc(NS(=O)(=O)c2ccc(NC(=O)c3cccc(I)c3)cc2)n1 | 1.1% (inactive)
59 | CCC(=O)N1c2ccc(S(=O)(=O)CCC(=O)N3CCn4c3nc3ccccc34)cc2CC1C (stereo not drawn) | 6.1% (inactive)
60 | O=C(CNc1cccc2ccccc12)N/N=C/c1cn(Cc2ccccc2)c2ccccc12 | 4.7% (inactive)
61 | COc1ccc(OC)c(/C=c2\sc3nc(-c4cccs4)nn3c2=O)c1 | 0.4% (inactive)
62 | Cc1c(NS(=O)(=O)c2ccc3c(c2)CCN3C(=O)C2CC2)c(=O)n(-c2ccccc2)n1C | -3.7% (inactive)
63 | Cc1c(C#N)c2nc3ccccc3n2c(=O)/c1=C/c1sc2ccccc2c1O | 4.2% (inactive)
64 | O=c1oc2cc(O)c([N+](=O)[O-])cc2cc1-c1csc(-c2cc3ccccc3oc2=O)n1 | 85.1% (active)
65 | O=C(Nc1ccc(-c2nc3ccccc3[nH]2)cc1)c1ccc(Cl)cc1 | 5.4% (inactive)
66 | O=c1[nH]c2c(n(C3CCCCC3)c1=O)CCC2 | -11.2% (inactive)
67 | Cc1ccc(NC(=O)C(=O)N/N=C/c2cccs2)cc1 | 0.5% (inactive)
68 | CNc1ccc2[nH]nc3c2c1C(=O)c1ccccc1-3 | -22.4% (inactive)
69 | Cc1cc2nc(-c3cccc(NC(=O)c4ccc(Br)o4)c3)oc2cc1C | 3.2% (inactive)
70 | Cc1ccc(/C=C2\NC(=O)c3ccccc3C2=O)cc1 | 21% (inactive)
71 | CCNc1nc(NS(=O)(=O)c2ccc(C)cc2)nc(SC)n1 | 0.7% (inactive)
72 | Cc1ccc(S(=O)(=O)/N=C2\C=CC(=O)C=C2Cl)cc1 | -0.1% (inactive)
73 | CC(=O)C(C(C)=O)C1=CC(=O)C(=O)c2ccccc21 | 91.6% (active)
74 | Cc1ccc2nc(-c3cccc(NC(=O)c4ccco4)c3)[nH]c2c1 | 0.4% (inactive)
75 | Cc1ccccc1OCC(=O)Nc1cccc(NC(=O)c2ccccc2Cl)c1 | -2.5% (inactive)

Row | Structure (SMILES) | inhibition
76 | COC(=O)c1cc(C(=O)NC2CCCCCC2)cc([N+](=O)[O-])c1 | -3.5% (inactive)
77 | CCOc1cccc(=[O+]CC)c2c(C)oc(C)c12 | 96.5% (active)
78 | CN(C)c1ccc(/C=C2/SC(N=Nc3c(O)[nH]c4ccccc34)=NC2=O)cc1 | 28.7% (inactive)
79 | Cc1ccc(C)n1Cc1ccc(C(=O)O)cc1 | 85.4% (active) and -2.3% (inactive)
80 | CCOc1ccc(N(CC(=O)NCc2ccc(Cl)cc2)S(=O)(=O)c2ccc(Br)cc2)cc1 | 54.4% (active)
81 | COc1ccc(OC)c(CNC(=O)COc2cc(=O)n(C)c3ccccc23)c1 | -0.9% (inactive)
82 | Cc1ccc(-c2ccc(C=C3C(=O)N(C)C(=O)N(C)C3=O)o2)cc1[N+](=O)[O-] | -5.2% (inactive)
83 | CCOC(=O)C1=C(C)NC2=C(C(=O)CCC2)C1c1ccc(OCc2cccc(F)c2)c(OC)c1 (stereo not drawn) | 2.1% (inactive)
84 | CCOc1ccc(Nc2ccc3noc4c3c2C(=O)c2ccccc2-4)cc1 | 3.7% (inactive)
85 | CN(C)c1ccc(C(C2=C(O)CC(C)(C)CC2=O)C2=C(O)CC(C)(C)CC2=O)cc1 | 3.2% (inactive)
86 | Cc1cccc(C(C)C)c1NC(=O)c1cccnc1 | -7.7% (inactive)
87 | Cc1c(C(=O)O)cccc1-n1c(C)ccc1C | 25.2% (inactive)
88 | CN(C)CCCNC(=O)c1cccc(F)c1 | -3.1% (inactive)
89 | O=[N+]([O-])c1ccc(OCCCCCN2CCCCC2)cc1 | 0.4% (inactive)
90 | NC(=O)C1C(=O)Oc2ccccc2C1=O (stereo not drawn) | 1.6% (inactive)
91 | CCC(C)NC(=O)/C(=C\c1ccc(OC(C)=O)c(OC)c1)NC(C)=O (stereo not drawn) | 97.1% (active)
92 | O=C1CN(S(=O)(=O)CCOc2ccccc2)CC(=O)N1CCOc1ccccc1 | 3.6% (inactive)
93 | O=C(CSc1nc(O)c(Cc2ccccc2)c(=O)n1-c1ccccc1)N1CCOCC1 | 3% (inactive)
94 | Cc1nc(C)n(C)c(=O)c1-c1ccccc1 | -0.4% (inactive)
95 | COc1ccc(Cl)cc1C(=O)Nc1nc2ccc(S(C)(=O)=O)cc2s1 | 3.8% (inactive)
96 | COc1ccc(/C=C2\NC(=O)c3ccccc3C2=O)cc1 | 121% (active)
97 | CCOC(=O)c1ccc(NC(=O)CN(c2ccccc2OC)S(=O)(=O)c2ccccc2)cc1 | -2.1% (inactive)
98 | CC(=O)c1ccc2c(c1)C1C=CCC1C(c1ccc(Cl)cc1)N2 (stereo not drawn) | 14.4% (inactive)
